In PMC5540273 (PLoS ONE, 2017):

Legend:
Details in all cases: concentration: 1 μM, replicates: in singlicate; n = 1
CSNK1G1 = test system: CSNK1G1
CSNK1G2 = test system: CSNK1G2
CSNK1G3 = test system: CSNK1G3
CSNK2A1 = test system: CSNK2A1
CSNK2A2 = test system: CSNK2A2
CTK = test system: T1, CTK
T1 construct: gene MATK

DAPK1 = test system: DAPK1
DAPK2 = test system: DAPK2
DAPK3 = test system: DAPK3
DCAMKL1 = test system: T2, DCAMKL1
T2 construct: gene DCLK1

DCAMKL2 = test system: T3, DCAMKL2
T3 construct: gene DCLK2

DCAMKL3 = test system: T4, DCAMKL3
T4 construct: gene DCLK3

DDR1 = test system: DDR1
DDR2 = test system: DDR2
DLK = test system: T5, DLK
T5 construct: gene MAP3K12

DMPK2 = test system: T6, DMPK2
T6 construct: gene CDC42BPG

DMPK = test system: DMPK
DRAK1 = test system: T7, DRAK1
T7 construct: gene STK17A

DRAK2 = test system: T8, DRAK2
T8 construct: gene STK17B

DYRK1A = test system: DYRK1A
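Further: KINOMEscan kinase panel screen.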

SMILES | %Inh (CSNK1G1) | %Inh (CSNK1G2) | %Inh (CSNK1G3) | %Inh (CSNK2A1) | %Inh (CSNK2A2) | %Inh (CTK) | %Inh (DAPK1) | %Inh (DAPK2) | %Inh (DAPK3) | %Inh (DCAMKL1) | %Inh (DCAMKL2) | %Inh (DCAMKL3) | %Inh (DDR1) | %Inh (DDR2) | %Inh (DLK) | %Inh (DMPK2) | %Inh (DMPK) | %Inh (DRAK1) | %Inh (DRAK2) | %Inh (DYRK1A)
O=C(Nc1cccc(Oc2ccc3nc(NC(=O)C4CC4)cn3n2)c1)c1ccccc1C(F)(F)F | 8% | 0% | 26% | 0% | 0% | 0% | 0% | 5% | 7% | 39% | 0% | 0% | 98.9% | 88% | 7% | 17% | 0% | 0% | 21% | 12%
CC(=O)N1CCN(c2ccc(Nc3nccc(-c4sc(C(C)C)nc4-c4cccc(NS(=O)(=O)c5cccc(Cl)c5)c4)n3)cn2)CC1 [GSK1660437] | 0% | 0% | 10% | 13% | 0% | 27% | 14% | 0% | 6% | 9% | 19% | 52% | 98.2% | 40% | 23% | 0% | 0% | 0% | 0% | 0%
COc1cc(Nc2nccc(-c3c(-c4cccc(NC(=O)c5c(F)cccc5F)c4)nn4ccccc34)n2)cc(OC)c1OC [GSK323521] | 20% | 31% | 25% | 2% | 6% | 0% | 0% | 22% | 19% | 9% | 11% | 11% | 90.3% | 61% | 3% | 49% | 9% | 0% | 0% | 13%
Cc1cccc(Nc2nc(N[C@H]3CCNC3)ncc2C(N)=O)c1.Cl [GSK2197149] | 14% | 11% | 15% | 52% | 0% | 13% | 69% | 51% | 22% | 16% | 30% | 0% | 0% | 0% | 35% | 4% | 0% | 53% | 22% | 24%
COC(=O)Nc1nc2ccc(Oc3ccc(NC(=O)Nc4cc(C(F)(F)F)ccc4F)cc3)cc2n1C.Cl [GW692089] | 6% | 0% | 12% | 0% | 1% | 0% | 0% | 0% | 0% | 6% | 0% | 9% | 100% | 99.9% | 31% | 0% | 0% | 0% | 9% | 2%
